Active and inactive are the calls of the source. Rule for the calls: active = hit-call score of the fitted dose curve at least 0.9, where 1 is the maximum; inactive = score below 0.9.
Read-out: Intercellular Adhesion Molecule 1 (ICAM1), ICAM1 (gene 3383)
Assay: BSK_BE3C_ICAM1: BioMAP Diversity Plus: BE3C Assay for Intercellular Adhesion Molecule 1 (ICAM1) Biomarker Activity (AID 2284278)
Conditions: primary human bronchial epithelial cells
Description: BSK_BE3C is a cell-based, multiplexed-readout assay that uses bronchial epithelial cell, a human lung primary cell, with measurements taken at 24 hours after chemical dosing in a 96-well plate.BSK_BE3C_ICAM1 is an assay component measured in the BSK_BE3C assay. It measures ICAM-1 antibody related to regulation of gene expression using ELISA technology.Data from the assay component BSK_BE3C_ICAM1 was analyzed at the endpoint, BSK_BE3C_ICAM1, in the positive analysis fitting direction relative to DMSO as the negative control and baseline of activity. Using a type of binding reporter, gain or loss-of-signal activity can be used to understand protein changes. To generalize the intended target to other relatable targets, this assay endpoint is annotated to the 'cell adhesion molecules' intended target family, where the subfamily is 'Immunoglobulin CAM'.
The levels of cell surface (or secreted, indicated by the prefix "s") biomarker endpoints were measured by ELISA. Overt cytotoxicity to cells in confluent adherent cultures (all systems other than the BT system) was assessed by measuring total protein levels using sulforhodamine B (SRB) staining in parallel cultures at the time of biomarker measurements, indicated as SRB endpoints. For proliferation assays for adherent cell types, individual cell types are cultured at sub-confluence and relative cell numbers quantified by SRB staining at time points optimized for each system (48 h: 3C and CASM3C systems; 72 h: BT and HDF3CGF systems; 96 h: SAg system). SRB was performed by staining cells with 0.1% SRB after fixation with 10% TCA and reading wells at 560 nm.Viability and proliferation of PBMC (T cells) was quantified by Alamar Blue reduction for the SAg and BT systems. For PBMC viability (referred to as PBMC Cytotoxicity within the assay endpoint names), cells were plated (75,000/well in a 96-well plate) and then chemical samples added for 1 h before addition of activators, SEB and TSST-1 (20 ng/mL final concentration each). Cells were incubated for 90 h. Then, Alamar Blue (20 uL/well) (Invitrogen, Cat DAL1100) was added for 6 h, and the plates were read with a fluorescence microplate reader at 546/580 nm (excitation/emission). For PBMC proliferation, cells were plated and activated as above but incubated for only 16 h prior to addition of Alamar Blue. Plates were read after 6 h.

| SMILES | outcome |
| --- | --- |
| COc1cc(C=O)ccc1OC(=O)C(C)C | inactive |
| Nc1cc([N+](=O)[O-])ccc1O | inactive |
| CC[Si](OC(C)=O)(OC(C)=O)OC(C)=O | inactive |
| NCCNCCN | inactive |
| CC(=O)OCCC(C)CC(C)(C)C (configuration not stated) | inactive |
| OC1OC[C@@H](O)[C@H](O)[C@H]1O (some centres not stated) | inactive |
| Cc1cc(C2(c3cc(C)c(O)cc3C)OS(=O)(=O)c3ccccc32)c(C)cc1O | inactive |
| C[C@H]1C[C@@H]2[C@H]([C@@H](O)C[C@@]3(C)[C@H]2CC[C@]3(O)C(=O)CO)[C@@]2(C)C=CC(=O)C=C12 | inactive |
| OC[C@H]1O[C@H](O[C@]2(CCl)O[C@H](CCl)[C@@H](O)[C@@H]2O)[C@H](O)[C@@H](O)[C@H]1Cl | inactive |
| CCC(=O)OCc1ccccc1 | inactive |
| CC(=O)[C@H]1CC[C@H]2[C@@H]3CC=C4C[C@@H](O)CC[C@]4(C)[C@H]3CC[C@]12C | inactive |
| C=CCOC(=O)CCC1CCCCC1 | inactive |

From PubChem BioAssay (EPA / NIEHS)
